Legend:
Test in all cases: log2 ratio of Biotin-Ahx-Ub-VS probe labelling (fragment/DMSO); higher = less target engagement (more negative = stronger competition), active = hit call of the paper (q ≤ 0.05, log2 ratio ≤ -1)
Settings in all cases: compound concentration: 200 uM; treatment time: 3 h
USP9X = USP9X (UniProt Q93008)
Method in brief: (§1)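 Fragment (200 µM) or vehicle was incubated for 3 h with triplicate HEK293T lysate samples of 495 µg, which were then treated with Biotin-Ahx-Ub-VS at 0.5 µM final for 1 h. Labelled DUBs were enriched on NeutrAvidin, digested with LysC and trypsin, and analysed by diaPASEF LC-MS/MS. Values are average log2 fragment/vehicle ratios from an unpaired t-test on global-median-normalised Spectronaut label-free quantities, using proteins with ≥2 unique peptides.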

UniProt O00487 = molecular target: UniProt O00487
Sequence of UniProt O00487 (O00487 whole entry): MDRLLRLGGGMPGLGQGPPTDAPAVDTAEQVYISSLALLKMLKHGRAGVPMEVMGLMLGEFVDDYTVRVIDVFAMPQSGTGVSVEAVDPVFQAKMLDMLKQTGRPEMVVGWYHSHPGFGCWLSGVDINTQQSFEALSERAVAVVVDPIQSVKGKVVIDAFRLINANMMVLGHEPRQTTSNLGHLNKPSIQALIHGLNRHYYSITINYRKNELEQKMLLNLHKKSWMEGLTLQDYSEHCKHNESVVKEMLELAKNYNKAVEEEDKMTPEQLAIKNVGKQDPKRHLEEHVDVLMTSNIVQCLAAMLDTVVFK
Method in brief: as §1

UniProt O00507 = molecular target: UniProt O00507
Method in brief: as §1

UniProt P51784 = molecular target: UniProt P51784
Sequence of UniProt P51784 (P51784 whole entry): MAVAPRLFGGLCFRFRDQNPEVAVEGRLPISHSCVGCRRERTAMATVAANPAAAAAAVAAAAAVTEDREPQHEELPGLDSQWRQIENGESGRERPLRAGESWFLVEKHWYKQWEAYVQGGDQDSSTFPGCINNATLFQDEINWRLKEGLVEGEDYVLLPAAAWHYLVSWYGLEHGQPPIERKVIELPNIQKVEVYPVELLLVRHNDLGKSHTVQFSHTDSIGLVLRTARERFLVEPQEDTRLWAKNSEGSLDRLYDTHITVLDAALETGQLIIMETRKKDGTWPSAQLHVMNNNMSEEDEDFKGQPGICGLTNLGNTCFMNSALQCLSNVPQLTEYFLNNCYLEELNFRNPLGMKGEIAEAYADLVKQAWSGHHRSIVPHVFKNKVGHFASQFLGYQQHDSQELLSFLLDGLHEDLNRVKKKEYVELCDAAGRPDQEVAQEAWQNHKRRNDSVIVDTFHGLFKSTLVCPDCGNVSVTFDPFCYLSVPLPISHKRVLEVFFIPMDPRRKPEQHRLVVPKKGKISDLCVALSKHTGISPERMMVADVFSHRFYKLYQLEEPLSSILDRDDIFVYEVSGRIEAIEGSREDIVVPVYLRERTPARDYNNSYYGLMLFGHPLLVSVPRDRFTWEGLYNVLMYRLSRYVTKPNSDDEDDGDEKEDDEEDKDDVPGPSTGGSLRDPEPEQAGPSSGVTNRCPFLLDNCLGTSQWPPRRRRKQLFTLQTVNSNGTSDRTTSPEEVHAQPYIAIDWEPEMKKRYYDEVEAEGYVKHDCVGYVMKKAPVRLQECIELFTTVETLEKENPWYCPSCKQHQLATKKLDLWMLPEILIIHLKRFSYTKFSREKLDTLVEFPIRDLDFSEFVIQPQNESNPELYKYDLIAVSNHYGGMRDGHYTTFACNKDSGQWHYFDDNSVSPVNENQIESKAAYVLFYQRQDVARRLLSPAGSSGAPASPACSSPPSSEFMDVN
Method in brief: as §1

UniProt Q5T2D3 = molecular target: T1, UniProt Q5T2D3
T1 sequence (whole entry): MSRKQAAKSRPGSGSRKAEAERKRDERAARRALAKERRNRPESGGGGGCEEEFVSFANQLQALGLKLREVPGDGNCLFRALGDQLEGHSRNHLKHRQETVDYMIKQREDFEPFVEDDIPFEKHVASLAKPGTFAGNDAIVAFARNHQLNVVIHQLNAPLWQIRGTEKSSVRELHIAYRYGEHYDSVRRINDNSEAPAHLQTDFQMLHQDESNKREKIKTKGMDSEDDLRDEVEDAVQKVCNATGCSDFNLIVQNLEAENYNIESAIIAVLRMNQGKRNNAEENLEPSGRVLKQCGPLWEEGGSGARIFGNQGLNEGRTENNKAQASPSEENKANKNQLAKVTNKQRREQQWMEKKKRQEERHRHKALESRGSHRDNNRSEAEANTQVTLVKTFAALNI
Method in brief: as §1

UniProt Q8TE49 = molecular target: T2, UniProt Q8TE49
T2 sequence (whole entry): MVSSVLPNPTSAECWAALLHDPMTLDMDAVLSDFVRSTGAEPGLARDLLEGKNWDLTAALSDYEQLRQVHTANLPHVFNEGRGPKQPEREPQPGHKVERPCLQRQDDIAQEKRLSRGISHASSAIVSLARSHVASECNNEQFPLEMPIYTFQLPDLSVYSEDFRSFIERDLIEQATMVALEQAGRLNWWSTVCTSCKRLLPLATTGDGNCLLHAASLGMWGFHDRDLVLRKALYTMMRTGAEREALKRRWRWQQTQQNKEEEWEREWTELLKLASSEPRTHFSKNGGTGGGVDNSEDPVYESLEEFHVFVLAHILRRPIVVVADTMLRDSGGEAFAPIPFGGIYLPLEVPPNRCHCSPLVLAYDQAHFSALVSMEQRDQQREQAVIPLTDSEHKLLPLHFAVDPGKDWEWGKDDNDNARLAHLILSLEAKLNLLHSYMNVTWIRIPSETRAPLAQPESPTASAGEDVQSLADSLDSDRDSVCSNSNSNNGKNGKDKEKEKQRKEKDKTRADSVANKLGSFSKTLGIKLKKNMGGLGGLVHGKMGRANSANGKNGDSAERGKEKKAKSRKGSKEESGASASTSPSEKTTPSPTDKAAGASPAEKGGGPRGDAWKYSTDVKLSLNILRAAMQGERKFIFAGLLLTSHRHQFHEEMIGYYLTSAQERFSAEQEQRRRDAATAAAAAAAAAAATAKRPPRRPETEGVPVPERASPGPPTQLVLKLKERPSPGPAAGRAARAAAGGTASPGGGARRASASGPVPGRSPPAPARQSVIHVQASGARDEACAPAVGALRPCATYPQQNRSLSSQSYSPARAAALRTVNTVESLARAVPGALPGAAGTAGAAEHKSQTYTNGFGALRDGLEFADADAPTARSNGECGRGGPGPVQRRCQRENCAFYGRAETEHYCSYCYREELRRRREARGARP
Method in brief: as §1

UniProt Q9P2H5 = molecular target: T3, UniProt Q9P2H5
T3 sequence (whole entry): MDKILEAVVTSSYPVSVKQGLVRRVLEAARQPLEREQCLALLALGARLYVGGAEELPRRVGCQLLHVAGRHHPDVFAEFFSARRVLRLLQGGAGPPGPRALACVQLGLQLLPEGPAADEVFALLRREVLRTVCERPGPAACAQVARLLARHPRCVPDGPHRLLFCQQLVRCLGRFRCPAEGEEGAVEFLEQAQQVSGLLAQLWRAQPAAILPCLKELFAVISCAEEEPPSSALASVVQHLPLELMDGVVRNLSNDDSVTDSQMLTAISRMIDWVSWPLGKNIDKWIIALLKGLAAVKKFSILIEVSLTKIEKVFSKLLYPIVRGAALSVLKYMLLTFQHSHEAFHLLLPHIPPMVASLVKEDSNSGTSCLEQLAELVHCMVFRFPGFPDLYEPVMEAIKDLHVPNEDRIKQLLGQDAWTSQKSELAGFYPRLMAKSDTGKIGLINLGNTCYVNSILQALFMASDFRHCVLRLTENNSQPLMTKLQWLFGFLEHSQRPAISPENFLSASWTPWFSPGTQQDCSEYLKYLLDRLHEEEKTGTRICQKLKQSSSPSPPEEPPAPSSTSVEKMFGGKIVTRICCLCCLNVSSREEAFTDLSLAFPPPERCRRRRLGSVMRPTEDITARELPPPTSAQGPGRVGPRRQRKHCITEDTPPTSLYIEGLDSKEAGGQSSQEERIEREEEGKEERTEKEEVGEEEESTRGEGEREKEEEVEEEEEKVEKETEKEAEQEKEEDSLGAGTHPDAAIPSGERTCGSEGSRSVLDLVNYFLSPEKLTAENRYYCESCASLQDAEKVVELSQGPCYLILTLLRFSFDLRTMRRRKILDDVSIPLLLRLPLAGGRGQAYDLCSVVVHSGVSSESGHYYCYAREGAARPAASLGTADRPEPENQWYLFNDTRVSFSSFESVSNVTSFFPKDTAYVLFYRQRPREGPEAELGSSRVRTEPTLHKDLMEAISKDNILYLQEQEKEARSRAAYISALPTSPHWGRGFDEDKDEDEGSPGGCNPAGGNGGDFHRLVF
Method in brief: as §1

UniProt Q9UGI0 = molecular target: T4, UniProt Q9UGI0
T4 sequence (whole entry): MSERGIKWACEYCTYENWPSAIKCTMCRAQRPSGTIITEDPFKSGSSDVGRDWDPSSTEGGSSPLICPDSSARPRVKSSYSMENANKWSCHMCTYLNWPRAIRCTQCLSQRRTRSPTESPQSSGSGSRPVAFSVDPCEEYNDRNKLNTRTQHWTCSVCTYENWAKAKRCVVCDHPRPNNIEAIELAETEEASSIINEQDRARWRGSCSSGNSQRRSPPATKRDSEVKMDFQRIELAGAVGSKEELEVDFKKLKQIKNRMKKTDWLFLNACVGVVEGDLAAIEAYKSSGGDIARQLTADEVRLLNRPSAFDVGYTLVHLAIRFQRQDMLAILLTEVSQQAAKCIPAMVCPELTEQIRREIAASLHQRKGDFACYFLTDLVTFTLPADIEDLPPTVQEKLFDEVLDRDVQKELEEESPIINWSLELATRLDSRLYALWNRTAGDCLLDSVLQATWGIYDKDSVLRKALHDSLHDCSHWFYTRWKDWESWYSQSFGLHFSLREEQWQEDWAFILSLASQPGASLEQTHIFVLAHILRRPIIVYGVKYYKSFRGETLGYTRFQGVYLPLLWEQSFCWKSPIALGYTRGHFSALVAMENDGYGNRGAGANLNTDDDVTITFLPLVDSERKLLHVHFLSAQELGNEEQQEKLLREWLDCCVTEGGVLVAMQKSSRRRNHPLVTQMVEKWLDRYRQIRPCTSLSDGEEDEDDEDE
Method in brief: as §1

YOD1 = molecular target: T5, YOD1 (UniProt Q5VVQ6)
T5 sequence (whole entry): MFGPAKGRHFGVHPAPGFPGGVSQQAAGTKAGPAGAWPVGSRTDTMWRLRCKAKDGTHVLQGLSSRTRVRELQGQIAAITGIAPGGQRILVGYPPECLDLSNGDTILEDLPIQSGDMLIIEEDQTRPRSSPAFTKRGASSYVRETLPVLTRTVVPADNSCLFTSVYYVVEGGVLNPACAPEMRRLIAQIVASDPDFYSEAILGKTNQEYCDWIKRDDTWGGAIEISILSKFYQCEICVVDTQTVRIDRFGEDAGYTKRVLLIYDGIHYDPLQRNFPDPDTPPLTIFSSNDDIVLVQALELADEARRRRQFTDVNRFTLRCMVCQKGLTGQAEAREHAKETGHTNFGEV
Method in brief: as §1

Measured: log2 ratio of Biotin-Ahx-Ub-VS probe labelling

Sequence of USP9X (Q93008 whole entry, the tested form may be a part): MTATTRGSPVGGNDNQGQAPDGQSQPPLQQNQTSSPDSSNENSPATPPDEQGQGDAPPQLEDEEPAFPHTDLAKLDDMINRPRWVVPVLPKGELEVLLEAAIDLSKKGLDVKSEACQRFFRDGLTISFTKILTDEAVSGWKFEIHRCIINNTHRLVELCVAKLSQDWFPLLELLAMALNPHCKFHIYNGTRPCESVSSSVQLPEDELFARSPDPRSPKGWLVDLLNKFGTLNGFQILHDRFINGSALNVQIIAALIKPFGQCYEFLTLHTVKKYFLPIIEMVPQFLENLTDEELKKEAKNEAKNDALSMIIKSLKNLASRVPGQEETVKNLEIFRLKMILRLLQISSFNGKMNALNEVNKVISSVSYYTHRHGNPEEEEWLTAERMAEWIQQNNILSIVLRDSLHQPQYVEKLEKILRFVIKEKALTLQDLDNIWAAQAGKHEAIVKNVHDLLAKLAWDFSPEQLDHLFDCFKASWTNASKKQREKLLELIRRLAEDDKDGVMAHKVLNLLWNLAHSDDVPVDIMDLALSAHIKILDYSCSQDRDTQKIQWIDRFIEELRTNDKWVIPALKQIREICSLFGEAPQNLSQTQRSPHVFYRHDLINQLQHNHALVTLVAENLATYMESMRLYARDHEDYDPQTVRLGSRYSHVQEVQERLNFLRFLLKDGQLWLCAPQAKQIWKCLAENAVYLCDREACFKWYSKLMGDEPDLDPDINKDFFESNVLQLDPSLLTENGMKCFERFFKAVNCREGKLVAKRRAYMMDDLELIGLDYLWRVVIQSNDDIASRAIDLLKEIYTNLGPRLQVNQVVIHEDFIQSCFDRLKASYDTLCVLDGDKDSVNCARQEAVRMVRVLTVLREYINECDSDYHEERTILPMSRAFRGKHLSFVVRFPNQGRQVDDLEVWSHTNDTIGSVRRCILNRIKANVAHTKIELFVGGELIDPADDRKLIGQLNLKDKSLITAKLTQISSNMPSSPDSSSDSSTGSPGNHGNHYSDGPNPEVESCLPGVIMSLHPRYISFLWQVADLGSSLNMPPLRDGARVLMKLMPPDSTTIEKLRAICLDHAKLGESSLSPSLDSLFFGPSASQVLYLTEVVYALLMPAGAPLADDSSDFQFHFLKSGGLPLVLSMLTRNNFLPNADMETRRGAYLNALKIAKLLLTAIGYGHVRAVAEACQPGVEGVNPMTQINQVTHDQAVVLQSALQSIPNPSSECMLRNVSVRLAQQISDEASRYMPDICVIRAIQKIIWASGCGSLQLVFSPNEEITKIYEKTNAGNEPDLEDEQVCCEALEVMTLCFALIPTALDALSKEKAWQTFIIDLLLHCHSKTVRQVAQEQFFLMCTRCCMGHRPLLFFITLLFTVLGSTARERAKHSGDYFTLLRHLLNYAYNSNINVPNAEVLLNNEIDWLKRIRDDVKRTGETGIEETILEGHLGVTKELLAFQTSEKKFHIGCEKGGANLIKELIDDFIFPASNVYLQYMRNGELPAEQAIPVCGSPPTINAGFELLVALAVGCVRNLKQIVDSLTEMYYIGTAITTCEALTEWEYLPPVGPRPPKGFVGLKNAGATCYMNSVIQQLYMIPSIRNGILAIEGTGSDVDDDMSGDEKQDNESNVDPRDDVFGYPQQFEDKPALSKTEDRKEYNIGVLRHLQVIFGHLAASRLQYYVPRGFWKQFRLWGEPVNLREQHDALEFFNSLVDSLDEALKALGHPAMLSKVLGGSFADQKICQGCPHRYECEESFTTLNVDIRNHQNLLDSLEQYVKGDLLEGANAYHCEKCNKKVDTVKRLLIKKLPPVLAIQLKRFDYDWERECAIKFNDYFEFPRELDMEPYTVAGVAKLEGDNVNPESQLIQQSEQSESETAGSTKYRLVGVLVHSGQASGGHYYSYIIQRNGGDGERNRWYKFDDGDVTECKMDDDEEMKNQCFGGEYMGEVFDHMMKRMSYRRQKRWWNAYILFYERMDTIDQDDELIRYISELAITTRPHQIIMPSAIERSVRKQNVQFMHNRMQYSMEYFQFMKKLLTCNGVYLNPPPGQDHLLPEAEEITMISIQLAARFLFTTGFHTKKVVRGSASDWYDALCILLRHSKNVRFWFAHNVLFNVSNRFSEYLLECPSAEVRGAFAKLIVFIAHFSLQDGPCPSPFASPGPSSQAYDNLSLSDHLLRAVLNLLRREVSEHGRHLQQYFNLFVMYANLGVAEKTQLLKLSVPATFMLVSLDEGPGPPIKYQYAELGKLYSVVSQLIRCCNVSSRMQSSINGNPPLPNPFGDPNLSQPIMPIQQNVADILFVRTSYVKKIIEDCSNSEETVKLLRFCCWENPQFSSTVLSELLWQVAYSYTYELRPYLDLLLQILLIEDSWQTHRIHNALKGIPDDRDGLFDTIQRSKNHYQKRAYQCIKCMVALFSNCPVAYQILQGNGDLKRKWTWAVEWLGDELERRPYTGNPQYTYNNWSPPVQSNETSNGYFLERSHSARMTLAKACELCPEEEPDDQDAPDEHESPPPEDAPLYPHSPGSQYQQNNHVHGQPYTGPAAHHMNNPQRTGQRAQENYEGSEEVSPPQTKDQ

C[C@H]1CN(C(=O)CCl)CCN1C(=O)c1cnn(C)c1.Cl
inactive: USP9X -0.221 | UniProt O00487 -0.129 | UniProt O00507 0.326 | UniProt P51784 0.00812 | UniProt Q5T2D3 -0.292 | UniProt Q8TE49 -0.57 | UniProt Q9P2H5 -0.408 | UniProt Q9UGI0 0.189 | YOD1 0.0183

— the supplement of paper PMC11732987, “Enantioselective OTUD7B fragment discovery through chemoproteomics screening and high-throughput optimisation” (Communications Chemistry, 2025)
